Assay [1] is described as follows: NCI Yeast Anticancer Drug Screen. Data for the rad50 strain (AID 155).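 Also: 0% = growth of vehicle-only cultures of the same strain.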 As to conditions: S. cerevisiae rad50 strain growth inhibition, stronger effect = higher value. The procedure, abridged: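 Readout: growth inhibition relative to vehicle-treated cultures. Compound exposure was carried out in a genetically defined yeast strain deficient in DNA damage repair.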
Assay [2] in a line: NCI Yeast Anticancer Drug Screen. Data for the mec2-1 strain (AID 157). The conditions noted are these: S. cerevisiae mec2-1 strain, stronger effect = higher value. The procedure, abridged:
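Compounds were applied to mec2-1 yeast cells. Their growth was then compared with that of vehicle-treated cultures to give growth inhibition.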

Assay [3] can be described thus: NCI Yeast Anticancer Drug Screen. Data for the cln2 rad14 strain (AID 165).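 Also: 0% = growth equal to vehicle treated cultures.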 The conditions noted are these: S. cerevisiae cln2 rad14 strain, stronger effect = higher value. The procedure, abridged:
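Strain: cln2 rad14 yeast, altered in cell cycle control and DNA damage repair. Read-out: growth inhibition vs vehicle.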

A short description of assay [4]: NCI Yeast Anticancer Drug Screen. Data for the bub3 strain (AID 167). The conditions noted are these: S. cerevisiae bub3 mutant strain, stronger effect = higher value. The procedure, abridged: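 Readout: yeast growth inhibition, expressed relative to vehicle-only wells. The test organism is a mutant strain from a panel with lesions in DNA repair or checkpoint genes.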
A short description of assay [5]: NCI Yeast Anticancer Drug Screen. Data for the mlh1 rad18 strain (AID 175). The conditions noted are these: S. cerevisiae mlh1 rad18 strain growth inhibition, stronger effect = higher value. The procedure, abridged:
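A repair-deficient yeast strain is exposed to test compound, and growth is scored relative to vehicle-treated controls.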

Assay [6] can be described thus: NCI Yeast Anticancer Drug Screen. Data for the sgs1 mgt1 strain (AID 161).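 Also: 0% = growth of cultures given vehicle only.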 As to conditions: S. cerevisiae sgs1 mgt1 strain, stronger effect = higher value. In outline:
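Percent growth inhibition was derived by comparing compound-exposed mutant yeast with vehicle-exposed cultures. The strain carries alterations in DNA damage repair.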

The mark [7] stands for this setting: at 5.0 µM (retest, dose inferred, filed as 0.5).
Setting [8] is: at 50.0 µM (retest, dose inferred, filed as 5.0).

The text below walks through data of PubChem BioAssay (NCI).

Compounds without any hit were thinned out: in the full panel of roughly 79,000, 15% have a hit. A number with no mark means an inactive call. Active and inactive are the calls of the source. Rule as the data show it: active = growth inhibition above about 70%; inactive = the rest.

On to `Cc1cccc(C)c1O`, for which the growth inhibition was 17% in assay [1] (setting [7]); 99% (active) in assay [1] (setting [8]); 99% (active) in assay [1] (at 50.0 µM); -1% in assay [2] (setting [7]); 99% (active) in assay [2] (setting [8]); 98.5% (active) in assay [2] (at 50.0 µM). Also, the growth inhibition in assay [3] (setting [7]) was -9%; in assay [3] (setting [8]), 98% (active); in assay [3] (at 50.0 µM), 97.8% (active); in assay [4] (setting [7]) it was 3%; in assay [4] (setting [8]) it was 91% (active); in assay [4] (at 50.0 µM), 98.5% (active). The growth inhibition was 5% in assay [5] (setting [7]), 99% (active) in assay [5] (setting [8]) and 99.5% (active) in assay [5] (at 50.0 µM).
Regarding `N=C1C=CC(=C(c2ccc(N)cc2)c2ccc(N)cc2)C=C1`, the growth inhibition was -2% in assay [1] (setting [7]); 99% (active) in assay [1] (setting [8]); 98.8% (active) in assay [1] (at 50.0 µM); 24% in assay [2] (setting [7]); 98% (active) in assay [2] (setting [8]); 98.5% (active) in assay [2] (at 50.0 µM). Moreover, the growth inhibition was 8% in assay [6] (setting [7]); 97% (active) in assay [6] (setting [8]); 97.8% (active) in assay [6] (at 50.0 µM); -15% in assay [3] (setting [7]); 93% (active) in assay [3] (setting [8]); 96.8% (active) in assay [3] (at 50.0 µM). Also, the growth inhibition in assay [5] (setting [7]) is -4%; in assay [5] (setting [8]), 97% (active); in assay [5] (at 50.0 µM) it was 97.4% (active).
With `O=C(O)C(=O)Cc1ccccc1[N+](=O)[O-]`, the growth inhibition is -3% in assay [1] (setting [7]); 36% in assay [1] (setting [8]); 75.4% (active) in assay [1] (at 50.0 µM); 1% in assay [2] (setting [7]); 1% in assay [2] (setting [8]); 4.9% in assay [2] (at 50.0 µM). Moreover, the growth inhibition in assay [6] (setting [7]) was -3%; in assay [6] (setting [8]) it was 28%; in assay [6] (at 50.0 µM), 68.3%; in assay [3] (setting [7]), 1%; in assay [3] (setting [8]), 3%; in assay [3] (at 50.0 µM), -18.6%. Also, the growth inhibition in assay [5] (setting [7]) was -2%; in assay [5] (setting [8]), 24%; in assay [5] (at 50.0 µM), 68.2%.
As to `CC(C)CCCC(C)C1CCC2C3CCC4=CC(O)CCC4(C)C3CCC12C` (stereo unspecified), the growth inhibition is -5% in assay [1] (setting [7]); 96% (active) in assay [1] (setting [8]); 93.8% (active) in assay [1] (at 50.0 µM); 1% in assay [2] (setting [7]); 94% (active) in assay [2] (setting [8]); 90.3% (active) in assay [2] (at 50.0 µM). In addition, the growth inhibition in assay [6] (setting [7]) was -2%; in assay [6] (setting [8]) it was 92% (active); in assay [6] (at 50.0 µM) it was 93% (active); in assay [3] (setting [7]), -8%; in assay [3] (setting [8]), 95% (active); in assay [3] (at 50.0 µM) it was 94.3% (active). The values for the growth inhibition in assay [5] (setting [7]), in assay [5] (setting [8]) and in assay [5] (at 50.0 µM) were -3%, 97% (active) and 93.5% (active), respectively.
Turning to `O=C1C(Br)=C(Sc2ccc([N+](=O)[O-])cc2)C(=O)c2ccccc21`, the growth inhibition in assay [1] (setting [7]) is 56%; in assay [1] (setting [8]) it was 90% (active); in assay [1] (at 50.0 µM) it was 93.5% (active); in assay [2] (setting [7]) it was 64%; in assay [2] (setting [8]) it was 94% (active); in assay [2] (at 50.0 µM) it was 96.7% (active). Also, the growth inhibition in assay [6] (setting [7]) is 51%; in assay [6] (setting [8]) it was 96% (active); in assay [6] (at 50.0 µM), 96.6% (active); in assay [3] (setting [7]), 11%; in assay [3] (setting [8]), 91% (active); in assay [3] (at 50.0 µM), 84.2% (active). The growth inhibition in assay [4] (setting [7]) was 65%; in assay [4] (setting [8]), 96% (active); in assay [4] (at 50.0 µM) it was 96.6% (active); in assay [5] (setting [7]) it was 33%; in assay [5] (setting [8]), 92% (active); in assay [5] (at 50.0 µM), 97% (active).
Regarding `c1cnc2ccc3c4cccnc4ccc3c2c1`, the growth inhibition in assay [1] (setting [7]) is 12%; in assay [1] (setting [8]), 95% (active); in assay [1] (at 50.0 µM) it was 96.8% (active); in assay [2] (setting [7]), 0%; in assay [2] (setting [8]), 75% (active); in assay [2] (at 50.0 µM), 75% (active). Moreover, the growth inhibition in assay [6] (setting [7]) was 7%; in assay [6] (setting [8]), 81% (active); in assay [6] (at 50.0 µM) it was 61.3%; in assay [3] (setting [7]) it was -17%; in assay [3] (setting [8]), 67%; in assay [3] (at 50.0 µM) it was 59.5%. For the same molecule, the growth inhibition in assay [4] (setting [7]) was 2%; in assay [4] (setting [8]) it was 66%; in assay [4] (at 50.0 µM) it was 75.8% (active); in assay [5] (setting [7]), 1%; in assay [5] (setting [8]), 89% (active); in assay [5] (at 50.0 µM), 80.4% (active).
As to `c1csc(-c2nnc(C34CC5CC(CC(C5)C3)C4)o2)c1`, the growth inhibition in assay [1] (setting [7]) was -31%; in assay [1] (setting [8]) it was 93% (active); in assay [1] (at 50.0 µM) it was 61.5%; in assay [2] (setting [7]) it was -12%; in assay [2] (setting [8]), 95% (active); in assay [2] (at 50.0 µM), 55.3%. Further, the growth inhibition in assay [6] (setting [7]) was -24%; in assay [6] (setting [8]) it was 97% (active); in assay [6] (at 50.0 µM), 83.3% (active); in assay [3] (setting [7]), -2%; in assay [3] (setting [8]) it was 76% (active); in assay [3] (at 50.0 µM), 7.3%. The values for the growth inhibition in assay [5] (setting [7]), in assay [5] (setting [8]) and in assay [5] (at 50.0 µM) were -12%, 98% (active) and 65.3%, respectively.
As to `CC(=O)Nc1ccc(-c2nnc(SCC(=O)Nc3ccc([N+](=O)[O-])cc3)o2)cc1`, the growth inhibition is -1% in assay [1] (setting [7]); 45% in assay [1] (setting [8]); 33.4% in assay [1] (at 50.0 µM); -8% in assay [2] (setting [7]); 65% in assay [2] (setting [8]); 39.3% in assay [2] (at 50.0 µM). Besides, the growth inhibition was 4% in assay [3] (setting [7]); 56% in assay [3] (setting [8]); -37.9% in assay [3] (at 50.0 µM); 11% in assay [4] (setting [7]); 92% (active) in assay [4] (setting [8]); 82% (active) in assay [4] (at 50.0 µM). Further, the figures for the growth inhibition in assay [5] (setting [7]), in assay [5] (setting [8]) and in assay [5] (at 50.0 µM) were 5%, 74% (active) and 28.4%, respectively.
For `CSS(=O)(=O)c1ccc(C)cc1`, the growth inhibition in assay [1] (setting [7]) was 22%; in assay [1] (setting [8]) it was 99% (active); in assay [1] (at 50.0 µM) it was 99.7% (active); in assay [2] (setting [7]), 22%; in assay [2] (setting [8]), 100% (active); in assay [2] (at 50.0 µM) it was 99.7% (active). The growth inhibition in assay [6] (setting [7]) was 21%; in assay [6] (setting [8]), 100% (active); in assay [6] (at 50.0 µM), 99.2% (active); in assay [3] (setting [7]) it was -27%; in assay [3] (setting [8]), 99% (active); in assay [3] (at 50.0 µM), 99.4% (active). Besides, the figures for the growth inhibition in assay [5] (setting [7]), in assay [5] (setting [8]) and in assay [5] (at 50.0 µM) were -10%, 99% (active) and 99.5% (active), respectively.
With `Nc1ccc(S(=O)(=O)NCc2nccs2)cc1`, the growth inhibition in assay [1] (setting [7]) was -5%; in assay [1] (setting [8]) it was 81% (active); in assay [1] (at 50.0 µM), 17.9%; in assay [2] (setting [7]), 14%; in assay [2] (setting [8]) it was 58%; in assay [2] (at 50.0 µM), 50%. Further, the growth inhibition is -7% in assay [3] (setting [7]); 60% in assay [3] (setting [8]); 47.4% in assay [3] (at 50.0 µM); 37% in assay [4] (setting [7]); 80% (active) in assay [4] (setting [8]); 31.7% in assay [4] (at 50.0 µM). Also, the growth inhibition in assay [5] (setting [7]) was 11%; in assay [5] (setting [8]), 87% (active); in assay [5] (at 50.0 µM), 70.5% (active).
